Screens as filed in PubChem.
Lassa entry inh: inhibitors of Lassa virus binding or cell entry; Lassa virus pseudotype entry inhibition, cell reporter; 300,000 tested, 1.2% active; Potency, µM (series often up to 37.9 µM), for the others: at the highest dose activity change, negative = inhibition, most hits filed as inhibitors; calls by dose curve; tested in HEK293 cells; further: potency means the concentration at half of the fitted maximal effect; nearly all actives have a fitted effect of over 50% in size
Marburg entry inh: blocks Marburg virus binding to or entry into cells. Marburg virus pseudotyped entry inhibition, cell reporter. Potency, µM (titrated, usually from 37.8 µM), for inactives: top-dose activity change, negative = inhibition, usual class: inhibitors. 300,000 tested, 1.8% active. AID 540276; calls by dose curve; tested in HEK293 cells; further: potency means the concentration at half of the fitted maximal effect
HCV inhibitor: HCV inhibition. Potency, µM (titrated, usually from 41.8 µM), for the others: top-dose activity change, negative = inhibition, hits mostly inhibitors. 340,000 tested, 3.4% active. AID 651820. Huh7.5.1 HCVcc-Cre infection, luciferase reporter, 44 h; active means well fitted inhibition curve with a large enough effect; inconclusive means small, poorly fitted or top-dose-only effect, or another doubt; inactive means no such curve, though single readings can be large or run the other way; further: potency means the concentration at half of the fitted maximal effect
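Luciferase read-out (15 sec integration) after a 15 min room-temperature substrate step quantifies HCVcc-Cre infection. Cells, 1,000 per well, had compound added 4 h post-plating, then virus at ~0.5 moi, and were cultured 44 h.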
FMDV antiviral: blocks foot and mouth disease virus. FMDV antiviral cell-based qHTS. Potency, µM (highest dose often 57.9 µM), for inactives: at the top dose activity change, negative = inhibition, hits mostly inhibitors. 410,000 tested, 1.2% active. AID 1159524; calls by dose curve; tested in HEK293T cells; further: read-out not given here; potency means the concentration at half of the fitted maximal effect; nearly all actives have a fitted effect of over 45% in size
HCMV inh: blocks human cytomegalovirus replication. HFF cells, HCMV-luciferase reporter, 72 h; stronger effect = lower value. activity change, negative = inhibition, % at 57.5 µM. 410,000 tested, 4.5% active. AID 1259415; in the data active means activity change below about -60%; inconclusive means no clear call, values can overlap the other calls; inactive means above about -39%
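Compounds were evaluated in HFFs infected with an HCMV luciferase reporter virus (MOI 1 PFU/cell). Luciferase in lysates collected 72 h post infection served as the replication measure.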
* = called active by the depositor; ? = inconclusive; nt = no result shown; [ ] = another dose, or the depositor's remark. Only some compounds are listed: those with a hit (about 7.9% of all), similar ones and a draw of the others. On the % scale 0 is the no-effect control and ±100 the full control effect.

SMILES | Lassa entry inh | Marburg entry inh | HCV inhibitor | FMDV antiviral | HCMV inh
CCN1C(=NCc2ccccc2)N[C@@H](CCc2ccccc2)[C@H](C(=O)OC)[C@H]1C | nt | -18%[14.2 µM] | nt | nt | nt
COC(=O)c1cc2oc3ccccc3c2n1Cc1c(C)cc(C)cc1C | nt | ? | nt | -18% | 25
Fc1ccc(NC(=S)NNc2ncc(C(F)(F)F)cc2Cl)c(F)c1 | ? | ? | 22µM* | -41% | -99*
Oc1c(C(c2ccc(Cl)cc2)N2CCC3(CC2)OCCO3)sc2nc(-c3ccco3)nn12 (configuration not stated) | 7%[46.1 µM] | nt | nt | -11% | 21
Cc1ccccc1-c1ccc2ncnc(N(C)Cc3ccco3)c2c1 | nt | nt | nt | -16% | nt
O=C(COc1ccccc1C(=O)c1cnn(-c2ccccc2)c1)Nc1ccc2ccccc2c1 | 7% | ? | 13µM* | -10% | -4
Cc1cc(C(=O)Nc2cccc(-c3nc(CNC(=O)c4cc5ccccc5[nH]4)c(C)o3)c2)c(C)o1 | nt | nt | nt | 17% | nt
CC(C)=CCc1cc([C@@H]2COc3c(ccc4c3C=CC(C)(C)O4)C2)c(O)cc1O | nt | nt | ? | ? | -106*
CCCCn1c(SCc2ccccc2C#N)nc2c(sc3ccccc32)c1=O | -6%[46.1 µM] | nt | nt | 13% | -9
COc1ccc(C(=O)Nc2ccc(Cl)c(S(=O)(=O)Nc3ccccc3OC)c2)cc1 | ? | 2.8µM* | ? | -9% | -93*
CCC(Sc1nc2ccncc2[nH]1)C(=O)Nc1cc(Cl)ccc1C (configuration not stated) | -3%[46.1 µM] | 4%[46.1 µM] | -4% | -6% | -25
Cn1cc(CN2CC3C[C@@H]4CC2C[C@H](C3)C4)c(-c2ccc3c(c2)OCCO3)n1 | 5% | 0%[46.1 µM] | 1% | 0% | 33
CC(=O)Nc1ccc(SCC(=O)c2cc(C)n(-c3ccccc3)c2C)cc1 | -7% | -21% | -1% | 14% | -60*
COc1cc2sc(-c3ccccc3OC)c(-c3ccc(OCCN4CCCCC4)cc3)c2cc1OC | nt | nt | 11µM* | ? | -18
COc1ccc2c(c1)CCc1c(C(=O)Nc3c(C)nn(Cc4ccc(C)cc4)c3C)noc1-2 | -23%[46.1 µM] | ? | nt | ? | -96*
Cc1ccsc1C(=O)Nc1cc(Cl)ccc1-n1cncn1 | -3% | 6% | 7.1µM* | 34% | 52
COc1cc(C(C(=O)NC2CCCCC2)N(C(=O)Cc2c[nH]c3ccccc23)c2ccccc2C)cc(OC)c1OC (configuration not stated) | -23% | ? | 18% | -13% | 70
COc1cccc(NC(=O)Cn2c3ccc(F)cc3c3nc4n(c(=O)c32)CCCS4)c1 | ? | ? | 5% | -7% | -61*
CCN(CC)CCN(C(=O)c1ccc2c(c1)CCCC2)c1nc2ccc(F)cc2s1 | 12%[46.1 µM] | ? | ? | -19% | 0
Oc1cccc(Nc2nc(-c3ccccc3Cl)nc3ccccc23)c1 | -40%[46.1 µM] | ? | -19% | ? | ?
COC(=O)c1ccc(-n2nnc(-c3nsc(NC(=O)c4ccc(Cl)cc4)n3)c2C)cc1 | ? | 9%[46.1 µM] | nt | -18% | 14
COCC(=O)N1CCC(n2nccc2NC(=O)c2ccccc2OC)CC1 | 9% | 8% | -1% | 4% | 6
CC(=O)Nc1ccc(NC(=O)c2c([N+](=O)[O-])cnn2C)cc1 | -13%[46.1 µM] | 16%[46.1 µM] | 10% | 8% | 22
Cc1nc(/N=C(\N)NC(=O)c2ccccc2)nc2ccccc12 | 1% | ? | ? | 40% | 41
NNc1nc(-c2ccccc2)c2cc(Cl)ccc2n1 | -28% | -4%[46.1 µM] | -4% | -11% | -33
SMILES | Lassa entry inh | Marburg entry inh | HCV inhibitor | FMDV antiviral | HCMV inh
O=C(Nc1ccccc1C(=O)Nc1ccccc1)c1ccccc1F | nt | nt | -12% | 3% | ?
COc1ccc(OC)c(Nc2nc(-c3ccncc3)nc3ccccc23)c1 | ? | ? | 4.5µM* | ? | -3
COc1ccc(C(=O)NCc2ccc(C)cc2)cc1S(=O)(=O)N1CCCc2ccccc21 | -27% | ? | ? | 40% | -72*
COCCn1c(SCC(=O)Nc2ccccc2)nc2c(oc3ccccc32)c1=O | nt | nt | -3% | -6% | -17
Fc1cnc(N2CCN(c3ccccc3)CC2)nc1N1CCN(c2ccccc2)CC1 | ? | ? | ? | 20µM* | ?
Nc1nn(-c2ccccc2)nc1C(=O)OCc1ccccc1 | ? | ? | 5% | 26% | 10
N#Cc1ccccc1Oc1ccc(S(=O)(=O)N2CCCCC2)cn1 | -5% | 6% | -7% | -2% | 10
COc1ccc(-n2c(O)c(/C=N/Nc3nc(C)cc(C)n3)c3ccccc3c2=O)cc1OC | ? | ? | 2.8µM* | -14% | -94*
COc1ccc(C(=O)Nc2cc(C(C)C)c(O)c(S(=O)(=O)c3ccc(OC)cc3)c2C)cc1 | 2%[46.1 µM] | ? | nt | 61% | -104*
Cc1ccnc(NS(=O)(=O)c2ccc(NC(=O)C(C)(C)Oc3ccc(Cl)cc3)cc2)n1 | 1%[46.1 µM] | -17%[46.1 µM] | nt | 51% | 4
CC(C)Oc1cccc(C(=O)C2CCCN(C(=O)c3cc(C(F)(F)F)[nH]n3)C2)c1 (configuration not stated) | 13µM* | -20%[46.1 µM] | ? | -7% | -19
N#Cc1csc(CCNC(=O)c2ccccc2)n1 | nt | nt | nt | 3% | ?
COc1cccc(CN(C)C(=O)c2cnn(-c3nccc(-c4ccc5c(c4)OCO5)n3)c2C)c1 | nt | nt | nt | 53% | nt
CCc1ccc(NC(=O)c2noc3c2CCCCC3)cc1 | -8% | ? | 10% | 55% | 163
CCOc1ccc(S(=O)(=O)N(CC)CC(=O)N2CCOCC2)cc1C | -25% | 15%[46.1 µM] | -19% | 12% | -2
O=C(NCCc1ccccn1)C1CC12CCN(C(=O)c1ccccc1Cl)CC2 (configuration not stated) | nt | nt | nt | -12% | nt
CCOc1cc(C(=O)Nc2ccc3c4c(cccc24)C(=O)N3CC)cc(OCC)c1OCC | -3% | 18µM* | ? | ? | 100
O=C(Nc1ccc2c(c1)OCO2)c1cc(-c2ccc(Cl)cc2)on1 | 29%[46.1 µM] | -6%[46.1 µM] | nt | 0% | 4
O=C(CCn1cnc2onc(-c3ccc(F)cc3)c2c1=O)Nc1cccc(C(F)(F)F)c1 | -29%[46.1 µM] | nt | nt | -19% | -86*
COCCNC(=O)C1(C)CCCN(C(=O)c2c(F)ccc(C)c2F)C1 (configuration not stated) | nt | nt | nt | -16% | -64*
O=C1c2ccccc2C(=O)N1CCSc1nc2ccccc2c(=O)n1CCCN1CCOCC1 | 13% | 14%[46.1 µM] | -11% | -25% | 25
CCc1c(-c2ccccc2F)ncn1Cc1cccc(-c2ccccc2)c1 | nt | nt | nt | ? | -71*
c1ccc2c(N3CCCC3)nc(-c3ccncc3)nc2c1 | -5% | ? | ? | 14µM* | -33
COc1ccc(N2CCN(C(=O)Cc3ccc(C)cc3)CC2)cc1 | 0% | 2% | -14% | -17% | -15
COc1cc(N)c(Cl)cc1C(=O)OCC(=O)NCC1CCCCC1 | -29%[46.1 µM] | ? | 10µM* | -18% | -66*
SMILES | Lassa entry inh | Marburg entry inh | HCV inhibitor | FMDV antiviral | HCMV inh
CC(=O)Nc1ccc(CNc2nc3cc(-c4ccsc4)sc3c(=O)n2C)cc1 | nt | nt | nt | 0% | -66*
Cc1noc(/C=C/c2ccco2)c1S(=O)(=O)N1CCC(C(=O)N2CCc3ccccc3C2)CC1 | ? | -29% | 11µM* | -22% | nt
COCCN(C(=O)Nc1ccc(OC)cc1)c1nc2ccccc2s1 | 6%[46.1 µM] | 17%[46.1 µM] | ? | -1% | -97*
CCCCNC(=O)Cn1nc(Cc2ccncc2)c2ccccc2c1=O | nt | nt | 11% | -21% | -62*
CCOC(=O)c1cc(NC(=O)c2ccc(F)cc2)c(=O)n2c1oc1ccc(Cl)cc12 | 3%[46.1 µM] | 3%[46.1 µM] | nt | -1% | 17
CO/N=C/c1ccc(N2CCN(C(=O)c3ccc(F)cc3)CC2)c([N+](=O)[O-])c1 | ? | ? | 14µM* | 20µM* | -29
O=S(=O)(c1ccccc1)N1CCN(Cc2ccc(Cl)cc2)CC1 | nt | nt | ? | ? | 16
C[C@@H]1CN([C@H](C)CO)C(=O)c2cc(NS(=O)(=O)c3ccc(F)cc3)ccc2O[C@@H]1CN(C)Cc1ccc(Cl)c(Cl)c1 | nt | nt | 6.3µM* | ? | -19
